Source: PubChem BioAssay
Active and inactive are the calls of the source. The rule behind the calls is not given here.

molecular target: Pantothenate synthetase (Mycobacterium tuberculosis (strain ATCC 25618 / H37Rv)) (UniProt P9WIL5); test: Recombinant Mtb pantothenate synthetase (PanC) inhibitors, coupled enzyme, confirmatory (AID 375); conditions: coupled enzyme assay; at 10 µM, stronger effect = higher value;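 note: 0% = full reaction with vehicle and 100% = no enzyme background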
Sequence (P9WIL5 whole entry, looked up): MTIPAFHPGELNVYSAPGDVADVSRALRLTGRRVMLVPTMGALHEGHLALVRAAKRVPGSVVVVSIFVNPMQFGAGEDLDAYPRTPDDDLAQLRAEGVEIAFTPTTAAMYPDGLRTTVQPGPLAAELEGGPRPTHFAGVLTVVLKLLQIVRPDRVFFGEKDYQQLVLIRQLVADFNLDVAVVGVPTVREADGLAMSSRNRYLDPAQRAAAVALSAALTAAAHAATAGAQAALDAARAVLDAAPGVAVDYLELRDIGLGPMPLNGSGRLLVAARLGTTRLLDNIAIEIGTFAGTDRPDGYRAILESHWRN

Question: `CCn1c(=O)cc(SCC(=O)NCCN2CCN(Cc3ccccc3)CC2)c2ccccc21` was tested. Which inhibition did it give?
Answer: 0% (inactive)

Question: `CCOC(=O)c1cccc(NC(=O)CNS(=O)(=O)c2cccs2)c1` was tested. Which inhibition did it give?
Answer: 0% (inactive)

Question: Which inhibition does the source give for `Cc1ccc(-c2ccc(=O)n(CCC(=O)NCCN3CCCCC3C)n2)cc1` (stereo not given) here?
Answer: 0% (inactive)

Question: With `CCn1c(Cc2ccccc2)nnc1SCC(=O)Nc1cc(C)on1` as the compound, how does the inhibition read?
Answer: 0% (inactive)

Question: `Cc1ccc(C)c(C(=O)NC2CC(C)(C)NC(C)(C)C2)c1` was tested. Which inhibition did it give?
Answer: 0% (inactive)

Question: For `COc1ccc(C(C(C(=O)c2cccs2)N2CCOCC2)N2CCOCC2)cc1OC` (stereo not given), which inhibition is on record?
Answer: 0% (inactive)

Question: `CCCCOC(=O)Nc1nc2ccc(OC)cc2s1` was tested. Which inhibition did it give?
Answer: 5% (inactive)

Question: `CN1/C(=C\C(=O)C(F)F)C(C)(C)c2ccccc21` was tested. Which inhibition did it give?
Answer: 0% (inactive)

Question: `CN1CCN(CCCN2c3ccccc3Sc3ccc(Cl)cc32)CC1` was tested. Which inhibition did it give?
Answer: 0% (inactive)

Question: How did the inhibition turn out when `Nc1nc(CSCc2ccccc2)nc(N2CCOCC2)n1` was run?
Answer: 1% (inactive)

Question: `Cc1ccc(Nc2nc(N)nc(CN3CCN(Cc4ccc5c(c4)OCO5)CC3)n2)cc1` was tested. Which inhibition did it give?
Answer: 0% (inactive)

Question: How did the inhibition turn out when `CCc1nnc(NC(=O)CSc2nnc(-c3ccc(OC)cc3)n2C)s1` was run?
Answer: 0% (inactive)

Question: How did the inhibition turn out when `Cc1cccc(OCCNC(=O)c2ncn[nH]2)c1` was run?
Answer: 0% (inactive)

Question: For `O=C(CCN1C(=O)C2C3C=CC(C3)C2C1=O)NCCc1ccccc1Cl` (stereo not given), which inhibition is on record?
Answer: 0% (inactive)

Question: How did the inhibition turn out when `Cc1ccc(C(c2sc3nc(C)nn3c2O)N2CC(C)OC(C)C2)cc1` (stereo not given) was run?
Answer: 0% (inactive)

Question: How did the inhibition turn out when `O=C(O)c1ccccc1S` was run?
Answer: 0% (inactive)

Question: For `Cc1c(C(=O)NCc2ccccn2)sc2nc(-c3ccc(F)cc3)cn12`, which inhibition is on record?
Answer: 0% (inactive)

Question: `Cc1ccccc1C(OCCN(C)C)c1ccccc1` (stereo not given) was tested. Which inhibition did it give?
Answer: 0% (inactive)

Question: `CC(C)[C@H](NC(=O)OC(C)(C)C)c1nnc(SCC(=O)Nc2ccc(Br)cc2)o1` was tested. Which inhibition did it give?
Answer: 0% (inactive)

Question: Which inhibition does the source give for `COc1ccc2cc(C(=O)NCc3ccco3)c(=Nc3ccc(C(=O)O)cc3)oc2c1` here?
Answer: 0% (inactive)

Question: How did the inhibition turn out when `COc1cc(C2=NOC(C(=O)NCc3ccc(F)cc3)C2)cc(OC)c1OC` (stereo not given) was run?
Answer: 0% (inactive)

Question: How did the inhibition turn out when `COc1ccc(CN2C(=O)c3ccccc3C2C(=O)NC2CCCC2)c(OC)c1` (stereo not given) was run?
Answer: 0% (inactive)

Question: Which inhibition does the source give for `c1ccc2c(c1)CCCC2C1=NCCN1` (stereo not given) here?
Answer: 0% (inactive)

Question: With `N[C@@H](C(=O)N[C@@H]1C(=O)N2C(C(=O)O)=C(Cl)CS[C@H]12)c1ccccc1` as the compound, how does the inhibition read?
Answer: 2% (inactive)

Question: For `Cn1c(=O)c2c(nc(Br)n2CCSc2nnnn2-c2ccccc2)n(C)c1=O`, which inhibition is on record?
Answer: 0% (inactive)

Question: Which inhibition does the source give for `CC1Cn2c(nnc2-c2ccc(F)cc2)S1` (stereo not given) here?
Answer: 6% (inactive)

Question: Which inhibition does the source give for `COc1ccc(N2CCN(CCCNC(=O)C3(S(=O)(=O)c4ccc(Cl)cc4)CC3)CC2)cc1` here?
Answer: 0% (inactive)

Question: How did the inhibition turn out when `CC(C)OC(=O)CSc1nnc(-c2ccc(O)cc2)n1Cc1ccccc1` was run?
Answer: 0% (inactive)

Question: How did the inhibition turn out when `CCOC(=O)C1CCN(c2cc(C)nc3cc(-c4cccc(F)c4)nn23)CC1` was run?
Answer: 3% (inactive)

Question: With `C[C@]12CC[C@@H]3c4ccc(OC(=O)c5ccccc5)cc4CC[C@H]3[C@@H]1CC[C@@H]2O` as the compound, how does the inhibition read?
Answer: 0% (inactive)

Question: How did the inhibition turn out when `O=C(CCN1CCN(CCO)CC1)Nc1ccc(OCc2ccccc2)cc1` was run?
Answer: 6% (inactive)

Question: How did the inhibition turn out when `c1ccc2c(c1)CNC1(CCCCC1)C2` was run?
Answer: 3% (inactive)

Question: `CCOC(=O)c1c(C)oc2ccc(NS(=O)(=O)c3ccc4c5c(cccc35)C(=O)N4)cc12` was tested. Which inhibition did it give?
Answer: 3% (inactive)

Question: For `CCOc1ccc(C(=O)N2CCN(C(=O)c3ccco3)CC2)cc1OCC`, which inhibition is on record?
Answer: 1% (inactive)

Question: For `Cc1cc(NC(=O)C23CCC(C)(C(=O)O2)C3(C)C)no1` (stereo not given), which inhibition is on record?
Answer: 1% (inactive)

Question: With `O=C(Nc1ncc(Br)s1)C1CCCN1S(=O)(=O)c1cccc2cccnc12` (stereo not given) as the compound, how does the inhibition read?
Answer: 0% (inactive)

Question: How did the inhibition turn out when `Cc1cc2ccccc2c(=O)n1CC(=O)Nc1ccc2c(c1)OCO2` was run?
Answer: 0% (inactive)

Question: Which inhibition does the source give for `O=C(Nc1ccccc1-c1ccccc1)NC1CCN(CC(=O)N2CCOCC2)CC1` here?
Answer: 0% (inactive)

Question: Which inhibition does the source give for `CC(=O)[C@H]1[C@H](C#N)C[C@H]2[C@@H]3CC=C4C[C@@H](O)CC[C@]4(C)[C@H]3CC[C@@]21C` here?
Answer: 0% (inactive)

Question: `CC1CCCC(C(=O)OCc2ccccc2)N1` (stereo not given) was tested. Which inhibition did it give?
Answer: 0% (inactive)
